HP1b chromo inh: HTS for Inhibitors of HP1-beta Chromodomain Interactions with Methylated Histone Tails | Chromobox protein homolog 1 (Homo sapiens), P83916 | AlphaScreen HP1-beta / biotin-H3K9me3 peptide binding | Potency, µM (top dose mostly 114 µM), for the others: at the top dose activity change, negative = inhibition, most hits filed as inhibitors | actives 0.56% (n = 390,000); also: potency is read from the fitted curve at half-maximal effect; nearly all actives have a fitted effect of over 70% in size
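Compound inhibition of the preformed complex between 50 nM HP1-beta and 50 nM biotinylated H3K9me3 peptide was read by AlphaScreen. Buffer was PBS pH 7.4 with 0.01% Tween-20. Incubations ran 30 min at room temperature, with 10 ug/mL donor/acceptor beads.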
KDM4E inh: qHTS Assay for Inhibitors of Human Jumonji Domain Containing 2E (JMJD2E); Lysine-specific demethylase 4E (Homo sapiens), B2RXH2; JMJD2E catalytic domain, FDH-coupled NADH fluorescence (FDH is formaldehyde dehydrogenase); Potency, µM (top dose mostly 57.1 µM), for the others: at the highest dose activity change, negative = inhibition, hits mostly inhibitors; actives 1.6% (n = 230,000); AID 2147, 2009; active = well fitted inhibition curve with a large enough effect, not every such curve was filed as active; inconclusive = small, poorly fitted or top-dose-only effect, or another doubt; inactive = no such curve, though single readings can be large or run the other way;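 also: potency is read from the fitted curve at half-maximal effect; 0% = wells with enzyme and -100% = buffer wells without enzyme; nearly all actives have a fitted effect of over 50% in size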
Target sequence (B2RXH2 1-337 limits assumed): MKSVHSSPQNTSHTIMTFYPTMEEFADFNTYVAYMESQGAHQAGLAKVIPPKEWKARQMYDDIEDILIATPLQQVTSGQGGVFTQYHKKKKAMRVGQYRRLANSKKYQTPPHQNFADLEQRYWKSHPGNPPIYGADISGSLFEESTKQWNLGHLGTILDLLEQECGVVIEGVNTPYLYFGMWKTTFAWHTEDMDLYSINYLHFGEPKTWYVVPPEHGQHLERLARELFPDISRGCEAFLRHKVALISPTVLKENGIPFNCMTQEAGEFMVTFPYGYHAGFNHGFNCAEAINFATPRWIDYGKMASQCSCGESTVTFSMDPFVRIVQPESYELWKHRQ
JMJD2A Tudor inh: qHTS Assay for Inhibitors of JMJD2A-Tudor Domain; Lysine-specific demethylase 4A (Homo sapiens), O75164; AlphaScreen JMJD2A-Tudor / H3K4me3 peptide binding; Potency, µM (highest dose often 114 µM), without a hit: top-dose activity change, negative = inhibition, actives largely listed as inhibitors; actives 4.4% (n = 390,000); AID 504339, 2011; also: potency is read from the fitted curve at half-maximal effect; % is scaled to controls: 0 for no effect and ±100 for the full control effect; nearly all actives have a fitted effect of over 50% in size
L3MBTL1 inh: qHTS Assay for the Inhibitors of L3MBTL1. Lethal(3)malignant brain tumor-like protein 1 (Homo sapiens), Q9Y468. AlphaScreen L3MBTL1–H3K9me1 peptide binding. Potency, µM (highest dose often 57.1 µM), for the others: at the top dose activity, negative = inhibition, hits mostly inhibitors. actives 0.66% (n = 230,000); also: potency is read from the fitted curve at half-maximal effect; % is scaled to controls: 0 for no effect and ±100 for the full control effect; nearly all actives have a fitted effect of over 60% in size
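L3MBTL1 50 nM + b-AHA-H3(1-15)K9me1 75 nM, 30 min RT; compound added, 30 min RT; streptavidin donor/Ni-chelate acceptor beads 10 ug/mL each final, 30 min RT dark; AlphaScreen read.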
PI5P4K alpha inh: qHTS for Inhibitors of phosphatidylinositol 5-phosphate 4-kinase (PI5P4K). PI5P4Kalpha enzyme, ADP-Glo luminescence, 60 min; stronger effect = lower value. actives 1.2% (n = 330,000). max response, %. AID 652105, 2013; active = max response of -50% or lower; inconclusive = between -30% and -50%; inactive = -30% or higher; also: value at the top dose of about 77 µM; % is scaled to controls: 0 for no effect and ±100 for the full control effect
Target sequence (P48426 whole entry, looked up): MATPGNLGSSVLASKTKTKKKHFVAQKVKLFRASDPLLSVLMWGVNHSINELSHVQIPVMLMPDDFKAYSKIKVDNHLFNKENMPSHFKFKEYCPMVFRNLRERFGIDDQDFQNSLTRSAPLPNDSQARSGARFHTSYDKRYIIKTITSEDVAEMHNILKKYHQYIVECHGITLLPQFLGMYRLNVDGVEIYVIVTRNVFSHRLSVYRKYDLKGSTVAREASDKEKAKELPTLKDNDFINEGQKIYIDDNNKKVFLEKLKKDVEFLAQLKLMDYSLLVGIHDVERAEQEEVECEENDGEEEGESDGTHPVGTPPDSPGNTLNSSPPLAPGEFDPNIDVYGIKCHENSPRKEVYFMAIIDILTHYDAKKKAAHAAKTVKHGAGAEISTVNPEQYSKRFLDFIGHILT
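ADP-Glo luminescence end-point read after a 60 min room-temperature kinase reaction of PI5P4Kalpha plus substrate, initiated with ATP at 5 microM final. Buffer: 0.038 M HEPES pH 7.4, EGTA, 0.1% CHAPS, 5% DMSO.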
BAZ2B inh: qHTS Assay for Inhibitors of BAZ2B | AlphaScreen BAZ2B-H3K14Ac peptide displacement | Potency, µM (series often up to 114 µM), inactives show top-dose activity change, negative = inhibition, most hits filed as inhibitors | actives 4.4% (n = 360,000) | AID 504333, 2011; also: potency is read from the fitted curve at half-maximal effect; % is scaled to controls: 0 for no effect and ±100 for the full control effect; nearly all actives have a fitted effect of over 60% in size
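In this displacement format the biotinylated H3(5-23) peptide acetylated at Lys14 serves as ligand at 50 nM, with BAZ2B at 50 nM in PBS pH 7.4 containing 0.01% Tween-20. Donor and acceptor beads are 10 ug/mL final.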
* hit, by the source's call; u = inconclusive; x = not tested or not shown; ! = a repeat was not active; [ ] = dose if it differs, or a comment. The list is not random: actives were taken first. Their share in the collection is about 5.7%. Unless noted, calls follow the shape of the dose curve; as a rule, active = well fitted inhibition curve with a large enough effect; inconclusive = small, poorly fitted or top-dose-only effect; inactive = no such curve, though single readings can be large or run the other way.

SMILES	HP1b chromo inh	KDM4E inh	JMJD2A Tudor inh	L3MBTL1 inh	PI5P4K alpha inh	BAZ2B inh
COC(=O)[C@H](CC(C)C)NS(=O)(=O)c1ccc(F)cc1Br	x	x	x	x	0	x
Cc1nnc(NC(=O)c2nc(S(=O)(=O)Cc3ccccc3C)ncc2Cl)s1	33%	x	u	x	-18	56µM*
COc1cc(NS(=O)(=O)c2cccc([N+](=O)[O-])c2)c2ncccc2c1	x	x	56µM*	x	x	x
CCOc1c(Cl)cc(CNC(C)(C)CC(C)(C)C)cc1OC	28%	-5%	-1%	x	x	6%
CSc1ccc(N=Nc2c(C)[nH]n(C)c2=O)cc1	45µM*	-1%	25µM*	u	-2	18µM*
O=C(CSc1ccc(-c2ccco2)nn1)N1CCCCCC1	25%	u	u	x	-3	u
O=C(Nc1nc2ccccc2s1)C1CCN(S(=O)(=O)c2cc([N+](=O)[O-])ccc2Cl)CC1	-20%	-18%	u	x	u	28µM*
CC(=O)Nc1ccc(CN2C(=O)C(Cc3ccccc3)ON=C2c2ncccc2C)cc1 (stereo unspecified)	x	x	x	x	5	x
CCOC(=O)C1CCN(Cc2cn3c(-c4ccc(OC)cc4)nnc3s2)CC1	3%[57 µM]	x	-24%	x	x	u
COC(=O)Cn1c2[n+](c3ccccc31)CC(O)CS2 (stereo unspecified)	42%	6%	-4%	-4%	-3	-1%
CCOc1cc(/C=C2\C(=O)N(CCc3ccc(OC)c(OC)c3)C(C)=C2C(=O)OC)ccc1O	u	-15%	40µM*	-4%	2	50µM*
COc1ccccc1N1CCN(Cc2ccc(O)c3ncccc23)CC1	-11%	1%	13µM*	x	x	4.5µM*
CN(C)c1ccc(/C=N/N2CCN(Cc3ccccc3Cl)CC2)cc1	u	x	32µM*	1%	15	50µM*
O=C1C2C(C(=O)N1/N=C/c1cc([N+](=O)[O-])c(O)cc1O)C1C=CC2C12CC2 (stereo unspecified)	-19%	-10%	50µM*	32µM*	-74*	u
CC(C)(C)c1cc(=O)[nH]c(SCc2ccccc2Cl)n1	44%	0%	5%	x	24	-14%
Cc1ccc(OCCCCn2nnc3sc4c(c3c2=O)CCCC4)cc1	109%	x	75%	x	x	113%
COc1ccc(CN2CCN(S(=O)(=O)c3ccc(C)cc3)CC2)cc1OC	u	x	50µM*	x	-7	x
O=C(CN1C(=O)NC2(CCCC2)C1=O)N1CCc2ccccc2C1	30%	-2%	1%	14%	2	-4%
N#C/C(=N\Nc1ccc([N+](=O)[O-])cc1)C(N)=S	35µM*	-19%	28µM*	x	u	14µM*
CCN(CC)C(=O)C1CCCN(Cc2ccc(OC)c(C)c2C)C1 (stereo unspecified)	u	u	1.6µM*	-10%	-2	71µM*
Cc1ccc(SCC(CC(C)C)N2CCN(C)CCC2=O)cc1 (stereo unspecified)	10%	x	-12%	x	x	x
FC(F)(F)Oc1ccc(Nc2nc(N3CCOCC3)nc(N3CCOCC3)n2)cc1	32%	x	18µM*	x	u	u
Cc1ccc(NS(=O)(=O)c2ccc(-c3ccccc3)cc2)cc1C	x	x	-13%	x	x	x
COc1nccnc1NS(=O)(=O)c1ccc(NC(=S)NC(=O)/C=C/c2ccccc2)cc1	-7%	3%	79µM*	-10%	-11	-13%
COc1ccc(Nc2nc(Nc3ccc(OC)cc3OC)nc(N3CCOCC3)n2)c(OC)c1	7%	x	u	x	x	7.9µM*
SMILES	HP1b chromo inh	KDM4E inh	JMJD2A Tudor inh	L3MBTL1 inh	PI5P4K alpha inh	BAZ2B inh
Oc1cccc(Nc2cc(-c3ccccc3)ncn2)c1	31%	x	-35%	x	x	50µM*
Cc1cccc(C(=O)Nc2nnc(S(=O)(=O)N(C)Cc3ccco3)s2)c1	39%	x	-13%	x	-15	-16%
Oc1ccc(/C=N/Nc2cc(N3CCCC3)nc(N3CCCC3)n2)cc1O	-14%	14µM*	u	-28%	u	u
Cc1ccc2c(c1)c1nnc(SCC(=O)Nc3ccccc3C(F)(F)F)nc1n2CC(=O)O	40%	0%	-5%[57.1 µM]	5%	1	-16%
COc1ccc(/C=N/NC(=O)c2cc(O)c(O)c(O)c2)cc1Cn1cc([N+](=O)[O-])cn1	u	2.2µM*	10µM*	x	-59*	10µM*
Cc1ccc(N(C)S(=O)(=O)c2ccc3c(c2)CCC(=O)N3)cc1C	x	x	-9%	x	x	x
Cc1cc(S(=O)(=O)C(CNC(=O)COc2ccccc2)c2cccs2)ccc1F (stereo unspecified)	56%	x	-1%	x	x	4%
O=c1c2ccccc2nc(COc2ccccc2)n1/N=C/c1ccc(O)c(O)c1	-17%	u	u	x	-15	45µM*
CC(=O)Nc1ccc(S(=O)(=O)NCCC(=O)OCC(=O)c2cccc(Br)c2)cc1	20%	x	-13%	1%	1	-1%
Cc1ccc(NC(=O)CSc2n[nH]c(-c3ccco3)n2)cc1	32%	-8%	1%	10%	-3	-1%
COc1ccc(Br)cc1CN(C)CC(=O)Nc1cccc(S(=O)(=O)N2CCCC2)c1	u	x	25µM*	-8%	-1	x
Brc1cccc(OCCN2CCCCC2)c1	u	u	20µM*	-1%	3	u
O=C(CSc1ncc(-c2ccccc2)n1CC1CCCO1)N1CCCCC1 (stereo unspecified)	28%	5%	-3%	38%	5	19%
O=C(O)CSc1nc2ccccc2n1Cc1ccccc1	-2%	x	89µM*	3%	-10	4%
O=S1(=O)CCN(Cc2ccccc2C(F)(F)F)CC1	28%	-10%	-19%	-5%[11.4 µM]	5	-19%
COc1ccc(C(=O)CSc2nnc(CNC(=O)c3ccc(OC)c(OC)c3)n2C)cc1	-8%	-2%	45µM*	2%	-20	7%
CCCCCn1c(=N)c(S(=O)(=O)c2ccccc2)cc2c(=O)n3ccccc3nc21	20%	x	0%	x	x	0%
Oc1cccc(/C=N/N2CCN(C3c4ccccc4-c4ccccc43)CC2)c1	u	-6%	40µM*	-1%	36	u
